Experimental data: PubChem BioAssay
Active and inactive are the calls of the source.

Assays:
Albumin (Bos taurus) = Albumin (Bos taurus) (UniProt P02769); assay: compounds binding labelled BSA control protein – biochemical, small-molecule microarray, Alexa647 label, 635/667 nm fluorescence, artefact control for SMM control protein annotation, profiling panel (AID 1118); conditions: BSA-A647 binding, fluorescence 635 nm, higher = more signal;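 note: score merges 667 nm emission intensity and signal-to-noise per printed compound spot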
[1] = probe aXIP binding to arrayed compounds – biochemical, NeuroSMM set, 635/667 nm fluorescence, primary screen (AID 1119); conditions: small-molecule microarray, higher = more signal, called active from +8 up or from −8 down;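 note: probe is the protein aXip251-270 applied at 1 µg/mL to compound-printed slides; binding of probe to printed compounds measured as 667 nm fluorescence plus signal to noise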
[2] = probe aNOTCH3 binding on compound microarray – biochemical, small-molecule microarray, 635/667 nm fluorescence, primary screen (AID 1120); conditions: higher = more signal;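 note: probe is a biotin-tagged antibody raised against NOTCH3 rather than NOTCH3 protein; score merges spot fluorescence near 667 nm with spot signal to noise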
[3] = probe aNOTCH2 binding on compound microarray – biochemical, small-molecule microarray, 635/667 nm fluorescence, primary screen (AID 1121); conditions: higher = more signal;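 note: score merges feature fluorescence read at 667 nm with its signal to noise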
[4] = target: Carbonic anhydrase 2 (Homo sapiens) (UniProt P00918); assay: compounds binding carbonic anhydrase 2 – biochemical, small-molecule microarray, Alexa647-labelled CAII, profiling panel (AID 1122); conditions: CAII-A647 binding fluorescence, higher = more signal
[5] = COS7 lysate on small-molecule microarray, probe aHis, 635 nm (AID 1123); conditions: COS7 cell lysate, fluorescence, higher = more signal;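 note: z-score combines 667nm fluorescence intensity with signal-to-noise per printed compound spot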
[6] = probe aLAP1 signal on lysate-treated microarray – cell lysate, small-molecule microarray, COS7 lysate, primary screen (AID 1124); conditions: probe aLAP1, fluorescence, higher = more signal;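 note: lysate comes from COS7 cells expressing LAP1 and is applied at 0.3 µg/mL; score merges spot fluorescence near 667 nm with signal-to-noise over triplicate slides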
Sam68 (KHDRBS1) = assay: compounds binding KHDRBS1 protein – biochemical, small-molecule microarray, 635 nm fluorescence, primary screen (AID 1125); conditions: higher = more signal;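 note: score merges 667 nm channel intensity with signal to noise over triplicate slides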
[7] = system: Chordin-like protein 2 (CHRDL2); assay: compounds binding chordin-like 2 – biochemical, small-molecule microarray, 635 nm fluorescence, primary screen (AID 1126); conditions: fluorescence 635 nm, higher = more signal;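 note: printed compound slides probed with Chrdl2 protein at 4 µg/mL for 1 h at 4 C; score merges 667 nm emission intensity with signal to noise over three replicate slides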
[8] = target: Concanavalin-A (Canavalia ensiformis) (UniProt P02866); assay: compounds binding concanavalin A lectin – biochemical, small-molecule microarray, Alexa647 label, 635 nm, artefact control for SMM control protein annotation, primary screen (AID 1127); conditions: ConA-A647 binding fluorescence, higher = more signal;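 note: z combines 667 nm emission intensity with signal-to-noise across three replicate slides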
[9] = compounds binding Alexa647 anti-His antibody – biochemical, small-molecule microarray, 635 nm fluorescence, artefact control for SMM control protein annotation, primary screen (AID 1128); conditions: higher = more signal;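 note: score merges feature fluorescence with signal-to-noise for each printed compound spot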
[10] = system: Human papillomavirus type 1a E7 protein (residues 1-88); assay: HPV1a E7 small-molecule binders, primary screen, biochemical, small-molecule microarray, residues 1-88, 635 nm (AID 1129); conditions: small-molecule microarray binding, fluorescence 635 nm; higher = more signal
[11] = target: Focal adhesion kinase 1 (Homo sapiens) (UniProt Q05397); assay: PTK2 protein binding on printed compound slides – biochemical, small-molecule microarray, 635/667 nm fluorescence, BSA, DTT, primary screen (AID 1130); conditions: 635 nm fluorescence, higher = more signal;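 note: composite of spot emission at 667 nm and signal to noise over triplicate slides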
[12] = system: Fibrinogen (Alexa647-labelled); assay: Alexa647-fibrinogen binding to printed small molecules – biochemical, small-molecule microarray, 635/667 nm fluorescence, artefact control for SMM control-protein annotation, profiling panel (AID 1131); conditions: fibrinogen-A647 binding fluorescence, higher = more signal;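 note: z-score merges 667 nm fluorescence with per-spot signal-to-noise over triplicate slides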
[13] = target: Follistatin (Homo sapiens) (UniProt P19883); assay: FST protein binding to printed compounds – biochemical, small-molecule microarray, 635/667 nm fluorescence, primary screen (AID 1132); conditions: 635 nm fluorescence, higher = more signal
[14] = target: Fibroblast growth factor 2 (Homo sapiens) (UniProt P09038); assay: basic fibroblast growth factor binding to printed compounds – biochemical, small-molecule microarray, 635/667 nm fluorescence, primary screen (AID 1133); conditions: FGF2, fluorescence 635/667, higher = more signal
[15] = JC-1 mitochondrial potential readout, lung cancer cells – cell-based, A549, JC-1 fluorescence, basal, 24 h, 100 nL, profiling panel (AID 1138); conditions: higher = more signal;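 note: A549 lung adenocarcinoma cells under basal conditions with no added stimulus; test concentration not given here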
Lefty1 = Lefty1 protein binding to printed compounds – biochemical, small-molecule microarray, 635/667 nm fluorescence, primary screen (AID 1139); conditions: fluorescence 635/667, higher = more signal
[16] = system: wheat germ agglutinin (Triticum aestivum), Alexa647-labelled; assay: Alexa647-WGA lectin binding to printed small molecules – biochemical, small-molecule microarray, 635/667 nm fluorescence, artefact control for SMM control-protein annotation, profiling panel (AID 1140); conditions: WGA-A647 binding, 635 nm fluorescence, higher = more signal;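 note: score merges 667 nm feature emission with signal to noise over triplicate slides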
[17] = target: Luciferin 4-monooxygenase (Photinus pyralis) (UniProt P08659); assay: inhibition of purified Photinus pyralis luciferase – biochemical, luminescence, purified enzyme, 2006 set, primary screen (AID 1141); conditions: purified firefly luciferase, SteadyGlo luminescence, 30 min; higher = more signal, called active from +8 up or from −8 down;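 note: cell-free assay with purified firefly luciferase at 100 ng per well in PBS; test concentration not given here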
Luciferin 4-monooxygenase (Photinus pyralis), sequence (P08659 whole entry, looked up): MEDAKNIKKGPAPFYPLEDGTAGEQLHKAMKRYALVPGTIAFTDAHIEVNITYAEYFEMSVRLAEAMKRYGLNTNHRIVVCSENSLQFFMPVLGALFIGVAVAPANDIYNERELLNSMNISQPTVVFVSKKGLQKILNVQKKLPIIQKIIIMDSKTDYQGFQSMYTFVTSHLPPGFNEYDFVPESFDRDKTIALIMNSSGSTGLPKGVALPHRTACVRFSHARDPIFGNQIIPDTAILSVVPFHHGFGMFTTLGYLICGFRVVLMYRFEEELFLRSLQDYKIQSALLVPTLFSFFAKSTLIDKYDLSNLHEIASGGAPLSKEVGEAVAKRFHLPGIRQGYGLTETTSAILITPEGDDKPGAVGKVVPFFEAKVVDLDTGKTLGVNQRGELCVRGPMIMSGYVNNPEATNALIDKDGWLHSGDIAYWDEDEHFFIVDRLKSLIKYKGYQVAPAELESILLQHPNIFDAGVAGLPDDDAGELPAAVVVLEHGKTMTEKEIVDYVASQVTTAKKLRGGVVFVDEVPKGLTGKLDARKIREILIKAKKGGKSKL

Albumin (Bos taurus), sequence (P02769 whole entry, looked up): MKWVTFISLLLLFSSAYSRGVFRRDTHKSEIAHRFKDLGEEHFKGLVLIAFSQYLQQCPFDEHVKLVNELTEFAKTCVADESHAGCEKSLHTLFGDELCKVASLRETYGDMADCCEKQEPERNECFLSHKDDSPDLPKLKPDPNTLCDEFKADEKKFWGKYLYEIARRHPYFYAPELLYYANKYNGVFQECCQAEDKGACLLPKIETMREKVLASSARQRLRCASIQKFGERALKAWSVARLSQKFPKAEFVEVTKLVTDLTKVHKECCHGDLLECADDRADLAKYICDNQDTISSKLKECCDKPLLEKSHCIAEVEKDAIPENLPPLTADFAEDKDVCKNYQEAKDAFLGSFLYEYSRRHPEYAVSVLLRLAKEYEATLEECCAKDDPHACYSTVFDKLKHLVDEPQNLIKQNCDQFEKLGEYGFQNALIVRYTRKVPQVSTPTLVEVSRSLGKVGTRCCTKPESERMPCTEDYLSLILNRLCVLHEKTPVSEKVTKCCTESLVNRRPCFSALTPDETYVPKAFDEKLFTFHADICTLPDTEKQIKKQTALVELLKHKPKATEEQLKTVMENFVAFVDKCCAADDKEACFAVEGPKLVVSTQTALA
Concanavalin-A (Canavalia ensiformis), sequence (P02866 whole entry, looked up): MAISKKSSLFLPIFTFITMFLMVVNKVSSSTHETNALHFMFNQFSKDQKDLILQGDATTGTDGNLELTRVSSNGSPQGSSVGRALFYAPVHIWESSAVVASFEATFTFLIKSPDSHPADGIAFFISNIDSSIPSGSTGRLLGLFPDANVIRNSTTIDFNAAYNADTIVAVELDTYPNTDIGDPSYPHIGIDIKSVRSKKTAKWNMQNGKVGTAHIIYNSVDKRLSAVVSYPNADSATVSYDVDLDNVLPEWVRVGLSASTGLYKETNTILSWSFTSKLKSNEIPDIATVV
Follistatin (Homo sapiens), sequence (P19883 whole entry, looked up): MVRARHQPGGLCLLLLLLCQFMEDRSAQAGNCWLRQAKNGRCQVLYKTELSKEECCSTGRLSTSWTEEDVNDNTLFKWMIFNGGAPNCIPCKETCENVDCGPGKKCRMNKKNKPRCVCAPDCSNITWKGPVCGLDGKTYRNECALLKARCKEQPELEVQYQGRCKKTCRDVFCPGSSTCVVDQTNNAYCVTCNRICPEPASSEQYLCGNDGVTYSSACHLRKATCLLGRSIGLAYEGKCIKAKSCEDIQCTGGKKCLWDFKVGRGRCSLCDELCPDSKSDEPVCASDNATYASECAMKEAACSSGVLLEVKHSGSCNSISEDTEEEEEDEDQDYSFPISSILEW
Focal adhesion kinase 1 (Homo sapiens), sequence (Q05397 whole entry, looked up): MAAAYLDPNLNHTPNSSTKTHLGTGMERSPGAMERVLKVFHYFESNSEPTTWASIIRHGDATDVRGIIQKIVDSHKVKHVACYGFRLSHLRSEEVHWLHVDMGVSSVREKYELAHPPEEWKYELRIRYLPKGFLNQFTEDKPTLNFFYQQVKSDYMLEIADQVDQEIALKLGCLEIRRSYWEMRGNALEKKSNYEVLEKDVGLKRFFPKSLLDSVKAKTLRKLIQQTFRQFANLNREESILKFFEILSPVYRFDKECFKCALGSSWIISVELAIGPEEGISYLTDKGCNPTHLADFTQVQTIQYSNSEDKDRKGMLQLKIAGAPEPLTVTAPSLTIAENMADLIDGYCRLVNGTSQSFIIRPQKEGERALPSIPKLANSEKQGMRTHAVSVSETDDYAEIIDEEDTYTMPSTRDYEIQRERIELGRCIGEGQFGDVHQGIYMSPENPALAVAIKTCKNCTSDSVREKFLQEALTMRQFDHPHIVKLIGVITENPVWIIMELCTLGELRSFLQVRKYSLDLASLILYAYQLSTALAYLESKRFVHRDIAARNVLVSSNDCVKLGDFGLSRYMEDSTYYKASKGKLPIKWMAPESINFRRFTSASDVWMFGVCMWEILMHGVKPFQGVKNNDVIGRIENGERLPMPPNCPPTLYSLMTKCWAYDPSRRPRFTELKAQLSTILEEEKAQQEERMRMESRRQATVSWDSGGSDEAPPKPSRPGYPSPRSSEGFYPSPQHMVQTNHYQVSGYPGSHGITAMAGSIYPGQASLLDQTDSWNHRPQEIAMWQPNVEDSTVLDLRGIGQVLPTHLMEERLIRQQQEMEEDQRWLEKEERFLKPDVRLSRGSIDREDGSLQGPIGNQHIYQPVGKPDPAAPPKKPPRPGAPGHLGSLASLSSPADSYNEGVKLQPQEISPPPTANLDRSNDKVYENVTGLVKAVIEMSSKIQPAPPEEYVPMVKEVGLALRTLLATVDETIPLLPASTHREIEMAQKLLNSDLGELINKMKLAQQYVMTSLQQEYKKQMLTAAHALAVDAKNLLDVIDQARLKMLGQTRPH
Fibroblast growth factor 2 (Homo sapiens), sequence (P09038 whole entry, looked up): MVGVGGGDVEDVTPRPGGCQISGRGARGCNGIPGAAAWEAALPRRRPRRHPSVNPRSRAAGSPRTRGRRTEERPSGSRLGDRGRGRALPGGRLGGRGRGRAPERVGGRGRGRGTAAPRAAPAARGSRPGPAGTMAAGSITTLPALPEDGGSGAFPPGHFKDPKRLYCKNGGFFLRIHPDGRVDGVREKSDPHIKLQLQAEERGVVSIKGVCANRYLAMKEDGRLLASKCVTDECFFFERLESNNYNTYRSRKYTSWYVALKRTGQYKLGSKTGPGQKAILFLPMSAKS

Structure (SMILES) | composite z-score (Albumin (Bos taurus)) | composite Z-score [1] | composite z-score [2] | composite z-score [3] | composite z-score [4] | composite z-score [5] | composite z-score [6] | composite z-score (Sam68 (KHDRBS1)) | composite z-score [7] | composite z-score [8] | composite z-score [9] | composite z-score [10] | composite z-score [11] | composite z-score [12] | composite z-score [13] | composite z-score [14] | z-score [15] | composite z-score (Lefty1) | composite z-score [16] | z-score [17]
COCCOC(=O)N1C(=O)[C@@]2(c3cc(C#Cc4ccc(OC)cc4)ccc31)[C@H](c1ccc(O)cc1)N1[C@H](c3ccccc3)[C@H](c3ccccc3)OC(=O)[C@H]1[C@@H]2C(=O)Nc1nc2ccccc2s1 | 0.576 | 0.303 (inactive) | -0.0299 | -0.124 | 0.537 | 1.54 | -0.0159 | 1.3 | 0.0727 | 1.16 | 0.513 | 1.19 | -0.0177 | 0.939 | 1.26 | 0.499 | -2.06 | 0.617 | 0.649 | -0.894 (inactive)
O=C1O[C@@H](c2ccccc2)[C@@H](c2ccccc2)N2[C@@H](c3ccccc3OCCO)[C@]3(C(=O)Nc4ccccc43)[C@@H](C(=O)O)[C@H]12 | 0.858 | -0.0247 (inactive) | -0.254 | -0.0657 | 0.441 | 1.78 | 0.369 | 1.12 | -0.165 | 1.13 | 0.969 | 0.718 | 0.66 | 0.882 | -0.0086 | -0.166 | -0.184 | -0.474 | 0.56 | -1.55 (inactive)
COc1ccc([Si](C)(C)[C@@H]2[C@@H](CCn3cc(CCO)nn3)O[C@]3(C(=O)N(Cc4cccc(N5C(=O)c6cccc7cccc5c67)c4)c4ccccc43)[C@H]2C)cc1 | 0.695 | 0.478 (inactive) | 0.0351 | -0.14 | 0.224 | 1.01 | 0.222 | 1.29 | -0.0468 | 0.833 | 1.18 | 1.16 | 0.321 | 0.556 | 1.16 | 0.672 | -1.1 | 1.23 | 0.509 | 0.178 (inactive)
CN(C)CCCCNC(=O)[C@@H]1C[C@@H]2C(=O)N[C@@H](CCCCN)C(=O)N2[C@@H]1c1ccc(O)cc1 | -0.153 | 0.237 (inactive) | -0.0613 | -0.0241 | -0.0397 | 1.7 | 0.0496 | 0.239 | 0.965 | 1.19 | 0.253 | -0.0102 | -0.0748 | 0.223 | 1.34 | 1.68 | -1.38 | 0.896 | 0.857 | -0.0213 (inactive)
COCC(=C=CC[C@H](O)c1ccccc1OCCO)CCO | 0.003 | -0.325 (inactive) | -0.0048 | -0.0475 | 0.774 | 0.969 | 0.162 | 0.853 | -0.546 | 0.298 | -0.69 | 0.268 | 0.432 | 0.869 | 0.992 | 1.11 | 0.417 | 1.15 | 1.14 | 0.109 (inactive)
CC(=O)n1cc(C(O)C2C=CC3C(=O)NC(=O)C3N2Nc2ccccn2)c2ccccc21 (stereo not given) | 0.281 | -0.0662 (inactive) | -0.116 | -0.176 | 0.817 | 0.688 | 0.248 | 0.0906 | 0.549 | 0.551 | 0.426 | 0.355 | 1.74 | 0.0552 | 0.242 | -0.219 | 0.471 | -0.0259 | 0.0414 | -1.35 (inactive)
CC(=CC1CCCCC1)[C@@H](NC(=O)c1cccnc1)c1ccc(-c2ccccc2)cc1 | 0.513 | -0.8 (inactive) | -0.118 | -0.0665 | 0.0804 | 1.24 | -0.264 | -0.649 | -0.531 | 0.132 | 0.219 | 0.242 | -0.0341 | 0.0017 | -0.0317 | -0.741 | -0.637 | -0.496 | 0.495 | 0.722 (inactive)
CN(C)CCCCCCNC(=O)[C@@H]1C[C@@H]2C(=O)N3CCC[C@H]3C(=O)N2[C@@H]1c1ccc(O)cc1 | -0.645 | 2.74 (inactive) | 0.488 | 0.119 | 0.738 | 2.77 | 1.47 | 1.31 | 1.43 | 1.16 | 3.06 | 1.11 | -0.135 | 0.539 | 1.47 | 1.74 | 0.334 | 1.72 | 0.758 | -0.934 (inactive)
CCOC(=O)C[C@H]1[C@H](OC(=O)c2ccc(C(=O)c3ccccc3)cc2)[C@@H](NC(=O)c2ccccc2)c2cc(OCCCO)ccc2N1C(=O)c1ccccc1 | 0.754 | 0.607 (inactive) | 0.184 | -0.108 | 0.171 | 0.702 | -0.115 | 1.23 | 0.17 | 0.82 | 0.0654 | 0.321 | 0.775 | 0.704 | 0.64 | 0.752 | 0.697 | 0.802 | 0.405 | 0.685 (inactive)
C=CCN1C(=O)[C@]2(Cc3ccccc3)N=C(c3ccc(OCCCO)cc3)O[C@@H]2c2ccccc21 | -0.591 | -0.452 (inactive) | 0.143 | -0.0029 | 0.414 | 2.79 | -0.0869 | 1.3 | 0.997 | 0.911 | 3.16 | 1.2 | 0.145 | 0.548 | 1.37 | 1.56 | 1.59 | 0.816 | 0.663 | -6.95 (inactive)
CCCCC(=C=CC[C@@H](O)c1ccc(CO)o1)CCO | -0.276 | -0.35 (inactive) | 0.0261 | -0.044 | 0.595 | -0.0845 | 0.24 | 1.17 | 0.29 | 0.119 | 1.05 | 0.0355 | -0.347 | -0.313 | 1.14 | 1.13 | 0.622 | 1.08 | 0.55 | -2.51 (inactive)
